This is a sample that favours compounds with a hit; in the whole collection about 3.7% have one here.
MazEF act – MazEF (E. coli) toxin RNase activation | 350,000 compounds, 0.32% hits | AID 504720 | P0AE70 | activation, % at 20 µM | FAM/BHQ RNA-DNA oligo cleavage fluorescence, 5 h; in the data active means activation above about 50%
Target sequence (P0AE70 whole entry, looked up): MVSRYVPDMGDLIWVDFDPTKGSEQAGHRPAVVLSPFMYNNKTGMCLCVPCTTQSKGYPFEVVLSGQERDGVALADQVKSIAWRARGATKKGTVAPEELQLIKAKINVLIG
BoNT-F LC inh – BoNT F light chain protease inhibition | Multiplex microsphere protease cleavage assay, flow cytometry | 360,000 compounds, 0.22% hits | AID 588497 | inhibition, % at 10 µM; in the data active means inhibition above about 35%, passing the limit was not always enough; inconclusive means no clear call, values can overlap the other calls
BoNT-A LC inh2 – inhibitors of Botulinum neurotoxin A light chain protease; inhibition, % at 10 µM; 360,000 compounds, 0.17% hits; multiplex microsphere protease substrate cleavage, flow cytometry
Anthrax LF inh2 – blocks Bacillus anthracis lethal factor protease; inhibition, % at 10 µM; multiplex microsphere protease cleavage assay, LF; 360,000 compounds, 0.12% hits
Bead autofluor – compound fluorescence in toxin protease inhibitor counterscreen | fluorescence intensity (concentration not given with the values) | 360,000 compounds, 3.1% hits | compound autofluorescence counterscreen, microsphere flow cytometry; stronger effect = higher value | AID 624483; in the data active means fluorescence intensity above about 16000; inconclusive means no clear call, values can overlap the other calls
Each line names hits and unclear results; the compound was inactive in the other large screens. Unless noted, no stated cut-off is given here; in the data, active means inhibition above about 30%; inconclusive means no clear call, values can overlap the other calls; inactive means below that.

COc1ccccc1CNC(=O)c1ccccc1N(C)S(C)(=O)=O	Bead autofluor 19853
c1ccc(CCCN2CCN(CCOC(c3ccccc3)c3ccccc3)CC2)cc1	none
O=CN1CCN(C(C(=O)NC2CCCCC2)c2ccc(Cl)cc2)CC1 (centres undefined)	none
O=C(Nc1cc(C(=O)N2CCCC2)ccc1N1CCCC1)C1CC1	BoNT-A LC inh2 inconclusive, Bead autofluor 22662
COc1ccc2nc(NC(=O)C(NS(=O)(=O)c3cccs3)C(C)C)sc2c1 (centres undefined)	Bead autofluor 21430
O=C(NCCc1ccccc1)c1cnc(Cl)c(Cl)c1	Anthrax LF inh2 35.3
CC1(C)CC(CC(=O)Nc2ccccn2)C(=O)O1 (centres undefined)	Bead autofluor 23618
CN(C)C(=O)c1noc2cc([N+](=O)[O-])ccc12	Bead autofluor 16570
N#Cc1ccc(NC(=O)COc2ccc(-n3cnnn3)cc2)cc1	none
C=CCSc1nc(=O)n2cccc(C)c2n1	Bead autofluor 21125
Cc1snc(SCC(=O)N/N=C(\N)COc2cccc(C(F)(F)F)c2)c1C#N	BoNT-A LC inh2 inconclusive, Bead autofluor 20365
O=C(Nc1cccc(-c2ccc(N3CCCCC3)nn2)c1)c1ccco1	none
Cc1cccc(-c2nc(CSCC(=O)N3CCN(c4ccccn4)CC3)c(C)o2)c1	Bead autofluor 16627
COc1ccc(OC)c(S(=O)(=O)N2CCCC2C(=O)NC(C)c2ccccc2)c1 (centres undefined)	none
CCCCn1c(SCC(=O)NCc2ccco2)nc2c(sc3ccccc32)c1=O	BoNT-A LC inh2 inconclusive, Bead autofluor 22504
O=S(=O)(N1CCOCC1)N1CCCN(S(=O)(=O)N2CCOCC2)CC1	none
CCN1C(=O)C(=Cc2ccc(C)s2)C(=O)N(CC)C1=S	BoNT-A LC inh2 69
CN1C(=O)Cc2cc(S(=O)(=O)N3CCN(c4cccc(C(F)(F)F)c4)CC3)ccc21	none
Cc1cc(C)cc(NC(=O)N2CCC(c3nc4ccccc4o3)CC2)c1	Bead autofluor 20562
c1ccc(COCCN2CCN(CCOCc3ccccc3)CC2)cc1	Bead autofluor 16853
O=C(N/N=C/c1ccc([N+](=O)[O-])cc1)c1cccc(N2CCCC2=O)c1	none
CCc1ccc(-c2nc(CN3CCC(C(=O)NCc4ccc(F)cc4)CC3)c(C)o2)cc1	BoNT-A LC inh2 inconclusive, Bead autofluor 24227
Cc1ccccc1-n1sc2cc(F)ccc2c1=O	BoNT-A LC inh2 88.6
Cc1ccc(C(=O)C2CCN(CC(=O)Nc3ccc4c(c3)OCCO4)CC2)cc1	Bead autofluor 23981
O=C(NCCCN1CCOCC1)c1ccc(CS(=O)(=O)Cc2ccc(Cl)cc2)o1	Bead autofluor 20919
C=C(C)CSc1nc2nc(C)c(Br)cc2[nH]1	Bead autofluor 22023 (no result: MazEF act)
CC(=O)Nc1nonc1C(=O)N1CCC(C)CC1	Bead autofluor 20925
COc1ccc(C2N(C(=O)CN3CCOCC3)CCN2S(=O)(=O)c2ccccc2)cc1 (centres undefined)	BoNT-A LC inh2 inconclusive, Bead autofluor 22919
Cc1cc(=O)oc2cc(O)cc(OCc3ccccc3)c12	none
Cn1c(CSCc2ccc(Cl)cc2)nnc1SCC(=O)Nc1nccs1	Bead autofluor 16354
O=C(Nc1ccc(Cl)cc1)Nc1ccc(N2CCOCC2)cc1	none
COc1ccccc1NC(=O)c1csc2c1CCCC2	BoNT-A LC inh2 inconclusive, Bead autofluor 19509
CC(NS(C)(=O)=O)C(c1cccs1)N1CCN(c2ccc(F)cc2)CC1 (centres undefined)	none
Cc1[nH]c2ccccc2c1/C=N/NC(=O)c1cccc(S(=O)(=O)Nc2ccccc2Cl)c1	BoNT-A LC inh2 35
CC(=O)c1sc2nc(-c3cccs3)cc(C(F)(F)F)c2c1N	MazEF act 242.2
C=CCN(c1ccccc1)S(=O)(=O)c1cc2c(cc1C)NC(=O)CO2	none
O=C(c1ccccc1)c1c[nH]c(C(=O)NCCCN2CCOCC2)c1	BoNT-A LC inh2 inconclusive, Bead autofluor 22011
Cc1cc(Nc2c(C)n(C)n(-c3ccccc3)c2=O)n2c(nc3ccccc32)c1C#N	none
Cc1snc2sc(C(=O)c3ccc(Br)cc3)c(N)c12	none
Cn1c(SCC(=O)Nc2nc3c(s2)CCCC3)nnc1-c1ccccc1	Bead autofluor 20299
CC(=O)N(C(C)=O)c1c(N2CCOCC2)c2ccccc2oc1=O	Bead autofluor 21404
O=c1c2ccccc2sn1-c1cccc(Cl)c1	none
S=c1[nH]nc(Cc2ccccc2)n1-c1ccccc1	BoNT-A LC inh2 inconclusive, Bead autofluor 19172
CCOC(=O)c1ccc(S(=O)(=O)N2CCN(CC(=O)NC(=O)NC(C)(C)C)CC2)cc1	BoNT-A LC inh2 inconclusive, Bead autofluor inconclusive
Cc1c(Cl)cccc1NC(=O)CN1CCN(CCO)CC1	Bead autofluor 22331
CCc1ccc(C2C(C#N)=C(N)N(N(C)C)C3=C2C(=O)CCC3)cc1 (centres undefined)	none
O=C(CN1C(=O)c2ccccc2C1=O)NCc1ccncc1	Bead autofluor 20208
CC1(C(=O)O)COC(c2ccc([N+](=O)[O-])cc2)OC1 (centres undefined)	Bead autofluor 16243
Cc1nc(SCC(=O)c2ccc(F)cc2)n[nH]1	Bead autofluor 21307
O=[N+]([O-])c1ccc(N2CCN(c3ccc(Cl)nn3)CC2)c(Cl)c1	Bead autofluor 20451
O=C(/C=C/c1c(F)cccc1Cl)c1ccc(O)cc1	none
Oc1cc2c(cc1CN1CCN(c3ccccc3)CC1)CCC2	none
Cc1cc(NC(=O)Nc2cccc(C)c2C)no1	none
Cc1cc2c(n1-c1ccc(Br)cc1)CC(C)(C)CC2=O	Bead autofluor 16349
CCOC(=O)c1c(C2COc3ccccc3O2)csc1NC(=O)c1ccco1 (centres undefined)	Bead autofluor 21244
CCCN(CCC)CCNC(=O)CN1C(=O)COc2ccc(S(=O)(=O)N3CCOCC3)cc21	none
COc1ccc(Nc2nc(-c3c(C)nc4ncccn34)cs2)cc1	none
COc1ccc(N(CC(=O)Nc2cc(C(=O)O)ccc2C)S(=O)(=O)c2c(C)noc2C)cc1	Bead autofluor 16981
CCOC(=O)c1c(C)[nH]c(C(=O)COC(=O)COc2ccccc2C)c1C	none
CC1CCCCN1C(=O)c1c([N+](=O)[O-])cnn1C (centres undefined)	none
CCCSCCCNC(=O)Cn1c(=O)c2cccn2c2ccccc21	none
Cc1ccc(S(=O)(=O)CNC(=S)c2cccc(Cl)c2)cc1	none
COc1ccc(NS(=O)(=O)c2ccc3c(c2)CCC(=O)N3)c(OC)c1	Bead autofluor 16726
